Results filed as inconclusive are left out. Where a call stands in place of a potency, no number is given. The source made the active and inactive calls. Calls come from the whole dose curve; as a rule, active = well fitted cell-killing curve with a large enough effect; inconclusive = small, poorly fitted or top-dose-only effect; inactive = no such curve, though single readings can be large or run the other way.
Experiment: qHTS of pediatric cancer cell lines to identify multiple opportunities for drug repurposing: Primary screen for OHS-50 cells (AID 1347103); note: nearly all actives have a fitted effect of over 40% in size
Details: OHS-50 osteosarcoma viability, CellTiter-Glo luminescence, 48 h; series mostly up to 57.3 µM
Excerpt: Drug repurposing or repositioning has been offered as a strategy for drug development in oncology programs. This approach has special potential for childhood cancers and other rare or orphan diseases, where the expected return on new drug development has been a disincentive to pharmaceuticals.
In this project we exploit the poly-pharmacology of drugs to discover new indications via phenotypic screening of a panel of 19 well-characterized cell lines derived from solid tumors seen in children and adolescents. The goal is to identify approved drugs with previously unrecognized anticancer properties that has the potential to reveal new mechanisms and biological processes involved in carcinogenesis or drug resistance. We employed a titration-based paradigm (quantitative high-throughput screening or qHTS), where all compounds were tested at multiple concentrations for their effect on cell viability. Concentration-response curves (CRCs) were derived directly from the primary screen, and both potency and efficacy values were used to identify compounds with robust bioactivity profiles. We screened the NIH Chemical Genomics Center (NCGC) Pharmaceutical Collection (NPC) and Mechanism Interrogation Plate (MIPE) small molecule collections of approved and investigational compounds against these cell lines; and measured metabolically active cells after 48 hours of compound treatment as a proxy for cell viability.
Assay Submitter: Nathalia J. Martinez, National Center for Advancing Translational Sciences, National Institutes of Health, Rockville, MD, USA; email: natalia.martinez@nih.gov
[1] Shen, M et al. Quantitative high-throughput phenotypic screening of pediatric cancer cell lines identifies multiple opportunities for drug repurposing. Oncotarget 2017 Dec 19;9(4):4758-4772. PMID 29435139.
The cells were obtained from University of North Carolina (UNC), Pediatric Preclinical Testing Program (PPT), and Coriell Institute (CI).
qHTS cell viability assay:
Cells were assayed in growth media at a density of 500-1,000 cells/well. Five microliters of cells were dispensed into 1,536-well, white, solid-bottom, TC-treated plates (Greiner Bio One) using a multidrop dispenser and incubated at 37 degrees C, 5% CO2, under a humidified atmosphere for 5 hours. Twenty-three nanoliters of compounds and controls (neutral control DMSO or positive control bortezomib at final concentration of 2.3 µM) were subsequently transferred by Kalypsys pintool. For primary screens, the MIPE collection was tested at 11-point dilutions (final concentrations range from 0.78 nM to 46 µM) and the NPC collection at 8-point dilutions (final concentrations range from 0.59 nM to 46 µM). Compounds tested in follow-up screens were assayed at 11-point dilutions. Cells were incubated for 48 hours, followed by addition of 3 µL of CellTiter-Glo (Promega). After a 15 min incubation at room temperature, samples were analyzed for luminescence intensity using a ViewLux High-throughput CCD imager equipped with clear filters.
Potency is the fitted concentration of half-maximal effect.

| SMILES | Potency |
| --- | --- |
| C#C[C@]1(O)C=C[C@@H]2[C@@H]3CCC4=CC(=O)CC[C@@H]4[C@H]3CC[C@@]21CC | inactive |
| COc1cc([C@@H]2c3cc4c(cc3[C@@H](O)C3COC(=O)C32)OCO4)cc(OC)c1O (stereo not given in full) | 34.3 nM (active) |
| CC(C)[C@]12O[C@@H]1[C@@H]1O[C@]13[C@]1(O[C@H]1C[C@@H]1C4=C(CC[C@@]13C)C(=O)OC4)[C@H]2O | 1 nM (active) |
| CCOC(=O)Nc1ccc(NCc2ccc(F)cc2)cc1N | inactive |
| COc1ccc(C(=O)c2c(C)n(CCN3CCOCC3)c3cc(I)ccc23)cc1 | 19300 nM (active) |
| COC(=O)[C@@H](N)CCCN=C(N)N[N+](=O)[O-] | inactive |
| CN1CCN(c2ccc([N+](=O)[O-])c3no[n+]([O-])c23)CC1 | 34300 nM (active) |
| NC1=NC(=O)N2CC12 (stereo not given) | inactive |
| C=CCON=C(C[C@H]1O[C@@H]2O[C@]3(C)CC[C@@H]4[C@H](C)CC[C@@H]([C@H]1C)[C@@]24OO3)[C@H]1O[C@@H]2O[C@]3(C)CC[C@H]4[C@H](C)CC[C@@H]([C@@H]1C)[C@@]24OO3 | 306 nM (active) |
| c1cc2ccc3cccc4ccc(c1)c2c34 | inactive |
| Cc1[nH]nc2ccc(-c3cncc(OC[C@@H](N)Cc4c[nH]c5ccccc45)c3)cc12 | 1530 nM (active) |
| CC(=Cc1csc(C)n1)[C@@H]1C[C@H]2O[C@@H]2CCC[C@H](C)[C@@H](O)[C@@H](C)C(=O)C(C)(C)[C@@H](O)CC(=O)O1 | 1 nM (active) |
| O=[N+]([O-])c1ccc([As](=O)(O)O)cc1 | inactive |
| C[C@@H]1[C@H](O)[C@@H](C)C=CC=CCCC=CC=CC=CC=C[C@H](O[C@H]2O[C@@H](C)[C@H](O)[C@@H](N)[C@@H]2O)CC2O[C@](O)(C[C@@H](O)[C@H](O)CC[C@@H](O)C[C@@H](O)C[C@@H](O)CC(=O)O[C@H]1C)C[C@H](O)[C@H]2C(=O)O | inactive |
| c1ccc(CCCN2CCN(CCOC(c3ccccc3)c3ccccc3)CC2)cc1 | 21700 nM (active) |
| O=C1C(I)=CC(=C(c2cc(I)c(O)c(I)c2)c2ccccc2C(=O)O)C=C1I | inactive |
| Cc1ccc(Cl)c(O)c1 | inactive |
| CC(C)NCC(O)c1ccc([N+](=O)[O-])cc1 (stereo not given) | inactive |
| O=C(O)C(Cl)Cl | inactive |
| CC[N+]1(CCOC(=O)C(O)(c2ccccc2)c2ccccc2)CCCCC1 | inactive |

| SMILES | Potency |
| --- | --- |
| C=CC(=O)NCNC(=O)C=C | inactive |
| COc1cc2cc(c1Cl)N(C)C(=O)C[C@H](OC(=O)C(C)C)[C@]1(C)O[C@H]1[C@H](C)[C@@H]1C[C@@](O)(NC(=O)O1)[C@H](OC)C=CC=C(C)C2 | 1 nM (active) |
| CCOCCOC(C)=O | inactive |
| Nc1ccc(Cl)cc1 | inactive |
| CCCN1CCO[C@@H]2c3cc(O)ccc3OC[C@@H]21 | inactive |
| O=[N+]([O-])c1ncc[nH]1 | inactive |
| O=S(=O)(F)Cc1ccccc1 | inactive |
| Nc1c(Cl)c(Cl)c(Cl)c(Cl)c1Cl | inactive |
| CC[C@H]1C=CC=CC[C@@H](C)[C@H](O)[C@@](C)(O)C(=O)[C@@H](C)[C@H](O)[C@@H](C)C(=O)[C@@H](C)[C@H](O)[C@@H](C)C=CC(=O)O[C@@H]2[C@@H](C)[C@H](CC1)O[C@]1(CC[C@H](C)[C@H](C[C@@H](C)O)O1)[C@H]2C | 4.9 nM (active) |
| C[C@@H]1O[C@@H](O[C@@H]2C=C3CC[C@@H]4[C@@H](CC[C@]5(C)[C@H](c6ccc(=O)oc6)CC[C@@]45O)[C@@]3(C)CC2)[C@H](O)[C@H](O)[C@H]1O | 17.2 nM (active) |
| CC[C@@]1(O)C(=O)OCc2c1cc1n(c2=O)Cc2cc3ccccc3nc2-1 | 19.3 nM (active) |
| CC(Cc1ccc(O)cc1)NCC(O)c1cc(O)cc(O)c1 (stereo not given) | inactive |
| C1=C2CCCN[C@H]2[C@@H]2C[C@H]1[C@@H]1CCCCN1C2 | inactive |
| CCN1C[C@]2(OC(=O)c3ccccc3NC(C)=O)CC[C@H](OC)[C@@]34[C@H]5CC6[C@@H](OC)C[C@](O)(C(C[C@@H]23)[C@@H]14)[C@@]5(O)[C@@H]6OC | inactive |
| O=[N+]([O-])c1c(Cl)c(Cl)cc(Cl)c1Cl | inactive |
| O=C(Nc1ccncc1)C(=O)c1cn(Cc2ccc(Cl)cc2)c2ccccc12 | 86.3 nM (active) |
| CCCCC(CC)COC(=O)c1ccccc1C(=O)OCC(CC)CCCC (stereo not given) | inactive |
| OCCCBr | inactive |
| CC(=CCCC1=CCC(C2=CC(=O)OC2O)OC1O)CCC1=C(C)CCCC1(C)C (stereo not given) | inactive |
| Nc1ccc(Cl)cc1N | inactive |
